Screening data as filed in PubChem BioAssay.
In the library only some 2.2% were active in any assay of this set; here they are far more common.
mut p53 react: restores mutant p53 pathway signaling in SW480 cells; SW480 PUMA-promoter luciferase, p53 mutant reactivation; activation, % at 9.98 µM; actives 1.5% (n = 28,000); in the data active = activation above about 52%; inconclusive = no clear call, values can overlap the other calls
ID4 binder: binds human ID4 protein on microarray | P47928 | small molecule microarray, Flag-ID4 binding, fluorescence F/B | calls only | actives 1.2% (n = 31,000); call rule not given here;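 also: a binder raises fluorescence above local background on the spot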
Target sequence (P47928 whole entry, looked up): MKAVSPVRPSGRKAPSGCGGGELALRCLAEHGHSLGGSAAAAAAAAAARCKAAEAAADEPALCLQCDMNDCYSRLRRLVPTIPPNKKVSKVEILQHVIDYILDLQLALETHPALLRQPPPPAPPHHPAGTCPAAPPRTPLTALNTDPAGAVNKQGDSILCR
Starred values were filed as active, the others as inactive; i = inactive; ? = inconclusive; . = no result shown; + = active, no number.

SMILES	mut p53 react	ID4 binder
O=C(COc1ccc([N+](=O)[O-])cc1)Nc1ccc2oc(-c3cccc(Cl)c3)nc2c1	12	i
COCC(=O)N(C)C[C@@H]1Oc2cc(C#CC(C)C)ccc2S(=O)(=O)N([C@@H](C)CO)C[C@@H]1C	8	.
CNC[C@H]1Oc2ccc(NS(C)(=O)=O)cc2CC(=O)N([C@@H](C)CO)C[C@@H]1C	9	+
Cn1c(CN2CCOCC2)nnc1SCC(=O)Nc1sc2c(c1C#N)CCC(C(C)(C)C)C2 (stereo not given)	15	i
C[C@@H]1CN([C@@H](C)CO)C(=O)CCCn2nncc2CO[C@@H]1CN(C)S(=O)(=O)c1ccc(Cl)cc1	2	i
C[C@@H]1CN([C@@H](C)CO)C(=O)Cc2cc(NC(=O)C3CCCCC3)ccc2O[C@@H]1CN(C)CC1CC1	.	i
COc1ccc(NC(=O)N(C)C[C@H]2Oc3ccc(NC(=O)Nc4ccc5c(c4)OCO5)cc3C(=O)N([C@H](C)CO)C[C@@H]2C)cc1	3	.
COc1ccccc1NC(=O)C1CCCN(S(=O)(=O)c2ccc(Br)cc2)C1 (stereo not given)	9	i
CCC(=O)N1CCN(c2ccc(Cl)cc2NC(=O)COc2ccc(C(C)(C)C)cc2)CC1	-4	i
Cc1noc(C)c1NC(=O)N(C)C[C@@H]1Oc2c(cccc2N(C)C)C(=O)N([C@H](C)CO)C[C@@H]1C	-2	i
O=C1CC(Cc2ccccc2)C(=O)N1CCCn1ccnc1 (stereo not given)	14	+
COC(=O)c1sccc1NC(=S)N(C)CCC#N	5	i
C[C@@H]1CN([C@@H](C)CO)C(=O)c2cc(NC(=O)CCCN(C)C)ccc2O[C@@H]1CN(C)Cc1ccc(C(=O)O)cc1	-2	+
C[C@@H]1CN([C@H](C)CO)C(=O)Cc2cc(N(C)C)ccc2O[C@@H]1CN(C)Cc1ccc(C(F)(F)F)cc1	5	i
O=C(O)C1C2C=CC(O2)C1C(=O)Nc1ccc(S(=O)(=O)N2CCc3ccccc32)cc1 (stereo not given)	-9	+
Cc1cc(=O)oc2cc(OC(C)C(=O)Nc3sc4c(c3C#N)CCCC4)ccc12 (stereo not given)	4	i
O=C1c2ccccc2C(=O)N1CCc1nc(-c2cccc([N+](=O)[O-])c2)no1	14	i
COc1cc2c(cc1NC(=O)COc1ccc([N+](=O)[O-])cc1)oc1ccccc12	-1	i
COc1cc2c(cc1NC(=O)Cc1ccccc1[N+](=O)[O-])oc1ccccc12	87*	i
O=C(COc1ccc([N+](=O)[O-])cc1)Nc1cccc(-c2nc3cc(Cl)ccc3o2)c1	60*	i
C[C@H](CO)N1C[C@H](C)[C@H](CN(C)S(=O)(=O)c2ccc(Cl)cc2)Oc2ccc(NC(=O)NC3CCCCC3)cc2C1=O	-2	i
Cc1ccc(-c2cc(C(=O)Nc3cc(C)nn3-c3ccccc3)no2)cc1	13	i
O=C(Nc1ccc2c(c1)OCO2)N[C@@H]1C=C[C@@H](CC(=O)N2CCN(c3ccccc3)CC2)O[C@@H]1CO	.	i
CC(C)(C)C(=O)CSc1ncnc2sc3c(c12)CCCC3	71*	i
NC(=O)C1CCCN(/[N+]([O-])=N/OCCBr)C1 (stereo not given)	.	+
SMILES	mut p53 react	ID4 binder
CNC[C@H]1Oc2ncc(C#Cc3cccc(OC)c3)cc2C(=O)N([C@@H](C)CO)C[C@H]1C	1	i
COc1cc(/C=C/c2ccc(OC)c(OC)c2)c(CC=C(C)C)c(OC)c1	20	i
C[C@H]1CN([C@@H](C)CO)C(=O)c2cc(C3=CCCC3)cnc2O[C@@H]1CN(C)S(C)(=O)=O	10	i
C[C@@H]1CN([C@@H](C)CO)C(=O)c2cc(NC(=O)CCCN(C)C)ccc2O[C@@H]1CN(C)C(=O)Nc1cccc2ccccc12	-7	i
CCCCN(C)S(=O)(=O)c1cc(-c2nnc3c4ccccc4c(C)nn23)ccc1OC	9	i
C[C@H]1CN([C@@H](C)CO)C(=O)c2cc(-c3cccc(F)c3)cnc2O[C@H]1CN(C)C(=O)Nc1cc(F)ccc1F	-4	+
C[C@@H]1CN([C@@H](C)CO)C(=O)c2cc(NC(=O)Nc3ccc(F)cc3)ccc2O[C@@H](C)CCCCO[C@H]1CN(C)C	-7	i
Cc1noc(C)c1NC(=O)Nc1cccc2c1O[C@H](CN(C)Cc1ccncc1)[C@@H](C)CN([C@@H](C)CO)C2=O	9	i
Cc1ccnc(SCC(=O)Nc2oc(-c3ccccc3)c(-c3ccccc3)c2C#N)n1	10	i
C[C@@H]1CN([C@@H](C)CO)C(=O)c2cc(-c3ccncc3)cnc2O[C@H]1CN(C)Cc1ccc(Oc2ccccc2)cc1	-18	+
Cn1c(=O)c2c(nc(NCCO)n2CCc2ccccc2)n(C)c1=O	7	i
Cc1cccc(OCC(=O)Nc2cccc(-c3nnc(-c4ccco4)o3)c2)c1C	?	i
CCn1c(SCC(=O)Nc2ccc(Cl)cc2)nnc1-c1ccco1	20	i
CN(C)CC(=O)N[C@@H]1C=C[C@H](CC(=O)NCc2ccccc2F)O[C@@H]1CO	.	i
CCc1ccc(CCC(=O)Nc2ccc(I)cc2)o1	13	i
COc1cc(CNC23CC4CC(CC(C4)C2)C3)ccc1OCC(N)=O	-5	+
COc1ccc(-c2cc(=O)c3cc(OC)ccc3o2)cc1	.	i
Cn1c(SCC(=O)Nc2ccc(Oc3ccccc3)cc2)nnc1-c1ccc([N+](=O)[O-])cc1	-10	i
CNC[C@@H]1Oc2c(NC(=O)c3ccc(-c4nccs4)cc3)cccc2C(=O)N([C@H](C)CO)C[C@H]1C	-12	+
C[C@H]1CN([C@@H](C)CO)C(=O)c2cc(NS(=O)(=O)c3cn(C)cn3)ccc2O[C@@H]1CN(C)Cc1ccccc1	4	+
CCCn1cnc2cc(NCc3ccccn3)ccc21	78*	i
CNC[C@@H]1Oc2ncc(C3=CCCCC3)cc2C(=O)N([C@H](C)CO)C[C@@H]1C	-1	i
Cc1cc(C)c(C)c(OCC(=O)NCc2ccccn2)c1	8	i
C[C@@H]1CN([C@H](C)CO)C(=O)c2cc(C3=CCCC3)cnc2O[C@H]1CN(C)C(=O)Cc1ccncc1	2	+
O=C(CSc1ncnc2sc3c(c12)CCCC3)N1CCc2ccccc21	-4	i
C[C@@H]1CN([C@H](C)CO)C(=O)c2cc(-c3cccnc3)cnc2O[C@@H]1CN(C)Cc1ccc(Oc2ccccc2)cc1	-11	.
COc1c(O)cc2oc(-c3ccc(O)cc3)cc(=O)c2c1O	58*	.
COc1ccc(OC)c(NC(=O)Cc2ccc(OC)c(OC)c2)c1	-6	i
O=C(Cn1c2ccccc2n2nc(-c3ccccc3)nc12)c1ccccc1	-28	i
CCN(CC)C(=O)c1cc(-c2ccc(Cl)c(Cl)c2)on1	72*	i
